From PubChem BioAssay
An excerpt weighted towards active compounds, which were near 3.1% of everything screened.
D3 antag: blocks the human D3 dopamine receptor; hit rate 2.5% among 360,000; P35462; max response, negative = inhibition, %; D3R cells, DiscoveRx beta-arrestin luminescence, antagonist mode; stronger effect = lower value; in the data active = max response below about -50%; inconclusive = no clear call, values can overlap the other calls
Target sequence (P35462 whole entry, looked up): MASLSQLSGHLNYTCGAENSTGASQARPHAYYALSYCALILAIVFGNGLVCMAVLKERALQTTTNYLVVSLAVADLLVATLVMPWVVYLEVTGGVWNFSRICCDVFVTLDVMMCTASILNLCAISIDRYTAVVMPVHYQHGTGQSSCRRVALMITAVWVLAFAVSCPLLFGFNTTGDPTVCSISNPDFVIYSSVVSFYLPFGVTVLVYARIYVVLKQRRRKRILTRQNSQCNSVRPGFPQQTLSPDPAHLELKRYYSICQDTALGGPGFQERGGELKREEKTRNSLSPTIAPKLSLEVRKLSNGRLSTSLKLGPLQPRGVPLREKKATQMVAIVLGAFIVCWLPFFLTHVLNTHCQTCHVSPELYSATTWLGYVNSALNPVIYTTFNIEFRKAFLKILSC
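Cells expressing the human receptor were seeded at 1500 cells/well, incubated overnight at 37 degrees C in 5% CO2, then exposed to library compounds with dopamine controls for 90 minutes at 37 degrees C before luminescent detection.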
D3 ag: activates the human D3 dopamine receptor; AID 652048; D3R DiscoveRx beta-arrestin cells, luminescence, 90 min; P35462; max activation, %; hit rate 0.58% among 410,000; in the data active = max activation above about 30%
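Cells at 1500/well, incubated overnight, then treated with pinned compounds (dopamine as control) for 90 min at 37 degrees C. DiscoveRx reagent added for 30 - 60 minutes at room temperature; luminescence read.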
uPA surface inh: inhibitors of cell surface uPA generation; Potency, µM (doses to about 38.3 µM), most hits filed as inhibitors; hit rate 0.31% among 330,000; cell surface uPA generation assay, qHTS; AID 540303; active = well fitted inhibition curve with a large enough effect; inconclusive = small, poorly fitted or top-dose-only effect; inactive = no such curve, though single readings can be large or run the other way; tested in mouse RAW 264.7 cells; also: nearly all actives have a fitted effect of over 55% in size
RGS4 inh: blocks human RGS4-accelerated GTP hydrolysis; Transcreener GDP fluorescence polarization, RGS4-accelerated GTP hydrolysis; hit rate 0.039% among 390,000; Potency, µM (top dose mostly 114 µM), actives largely listed as inhibitors; active = well fitted inhibition curve with a large enough effect; inconclusive = small, poorly fitted or top-dose-only effect; inactive = no such curve, though single readings can be large or run the other way; also: nearly all actives have a fitted effect of over 75% in size
Target sequence (P49798 whole entry, looked up): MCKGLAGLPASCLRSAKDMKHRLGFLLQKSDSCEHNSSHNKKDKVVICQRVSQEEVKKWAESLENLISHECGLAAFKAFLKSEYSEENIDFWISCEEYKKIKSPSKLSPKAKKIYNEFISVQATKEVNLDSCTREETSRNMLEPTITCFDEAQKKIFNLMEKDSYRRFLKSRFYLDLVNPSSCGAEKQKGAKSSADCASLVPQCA
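MLSMR compounds (23 nl, pin-transferred) preincubated 10 min at room temperature with a 500nM (2x) first reagent, then RGS4 at 900nM (2x) plus Transcreener GDP mix added; fluorescence polarization (620/688 nm) read before and after 90 min at 30 °C.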
Of the large screens only hits and unclear results are named; the others gave an inactive call; ! = a repeat was not active.

Oc1ccc(CN2CCC(Cc3ccccc3)CC2)c2cccnc12	D3 antag -88
Fc1ccc(CNCCCSc2nnnn2-c2ccccc2)cc1	none (no result: D3 antag, uPA surface inh)
Cc1cc(Oc2ccccc2)nc(SCC(N)=O)n1	D3 antag -78
O=C(Nc1ccc(Cl)cc1)C(Cl)C(=O)c1ccccc1 (configuration not stated)	D3 antag -52, RGS4 inh inconclusive
COc1cccc(CNC(=O)CN2C(=O)N(c3cc(C)ccc3C)S(=O)(=O)c3ccccc32)c1OC	none (no result: D3 antag, uPA surface inh)
CSc1ccc(OC2(C)CCN(Cc3ccc(OC(F)(F)F)cc3)C2)cc1 (configuration not stated)	none (no result: uPA surface inh, RGS4 inh)
COC(=O)C(Cc1ccccc1)OS(N)(=O)=O (configuration not stated)	D3 antag -58
CC(C)(C)c1ccc(-n2nc(C#N)c(Cl)cc2=O)cc1	D3 antag -95
COc1cc(NC(=O)c2cc3ccccc3cc2O)c(OC)cc1Cl	none
Cc1c(C(=O)Nc2cccc(C(F)(F)F)c2)oc2ccc(S(=O)(=O)N3CCOCC3)cc12	D3 ag 63.6 (no result: uPA surface inh)
C/C(=N/NC(=O)c1cccs1)c1c(C)[nH]n(-c2nc3ccccc3s2)c1=O	D3 antag inconclusive, uPA surface inh 1.6µM
O=C(CSc1nc(=O)n(Cc2ccco2)c2c1CCC2)NCc1ccccc1Cl	none (no result: D3 antag, uPA surface inh)
CN(C)CCN1CCN(C2CN(Cc3cn(Cc4cccc(C(F)(F)F)c4)nn3)S(=O)(=O)C2)CC1 (configuration not stated)	D3 antag -72 (no result: uPA surface inh, RGS4 inh)
Cc1cc(=O)[nH]c2nnc(SCc3cccc(F)c3)n12	none (no result: D3 antag, uPA surface inh)
O=C(CSc1nc2ccccc2o1)N1c2ccccc2Sc2ccc(C(F)(F)F)cc21	none
Cc1ccc(Cl)cc1N1CCN(C(=O)CCCn2c(=O)[nH]c3ccc(Br)cc3c2=O)CC1	none (no result: D3 antag, uPA surface inh)
Cc1cc(C)cc(-n2nnc(-c3nc(-c4ccccc4F)no3)c2C)c1	none (no result: D3 antag, uPA surface inh)
COc1ccc(NC(=O)CSc2nnnn2C2CCCCC2)c(OC)c1	none
Cc1ccc(-c2c(CN3CCN(c4cc(Cl)ccc4C)CC3)csc2C)cc1	none (no result: D3 antag, uPA surface inh)
O=C(NCCc1ccccc1)c1ccc(CSc2nc3cccnc3n2Cc2ccccc2)cc1	RGS4 inh inconclusive (no result: D3 antag, uPA surface inh)
CCOCCCNC(=O)c1ccc(CN2CCc3ccccc3C2)cc1	D3 antag -92 (no result: uPA surface inh, RGS4 inh)
CC1Nc2ncnc(N3CCc4ccccc4C3)c2N(Cc2ccc(Br)cc2)C1=O (configuration not stated)	D3 antag -55.4!, uPA surface inh inconclusive
CCOC(=O)N1CCN(S(=O)(=O)c2ccc(C(=O)Nc3nnc(CSC)o3)cc2)CC1	none
Cc1cccc(OCc2n(CC(=O)OC3CC(C)CCC3C(C)C)c3ccccc3[n+]2C)c1 (configuration not stated)	none
CC(=O)Nc1cc(-c2cccc(C(=O)NCCN(C)C)c2)cn2c(-c3ccc(S(C)(=O)=O)cc3)cnc12	none (no result: uPA surface inh, RGS4 inh)
COc1ccc(OCCN2CCC(C(=O)NC(c3ccc(C)cc3)c3ccccn3)CC2)cc1 (configuration not stated)	D3 antag -73.7 (no result: uPA surface inh, RGS4 inh)
CC(CNC(=O)CCCn1c(=O)c2cccn2c2ccccc21)c1ccccc1 (configuration not stated)	none (no result: D3 antag, uPA surface inh)
COc1ccc(NS(=O)(=O)c2ccc(NC(=O)c3ccc(Br)cc3)cc2)nn1	none
COc1ccccc1N1CCN(Cc2cc(Br)c(O)c3ncccc23)CC1	D3 antag -84, uPA surface inh 2.8µM
COC(=O)c1[nH]c2ccc(C)cc2c1NS(=O)(=O)c1ccc(F)c(C)c1	D3 antag -51
CCOC(=O)c1ccc(N2C(=O)c3n[nH]c(-c4ccco4)c3C2c2ccc(OC)cc2OC)cc1 (configuration not stated)	none (no result: D3 antag, uPA surface inh)
CC(=O)Nc1ccccc1OCC(=O)c1ccc2c(c1)OCO2	D3 ag 46.6 (no result: uPA surface inh)
COc1ccc(OC)c(NC(=O)c2ccc(CN3CCc4ccccc4C3)cc2)c1	D3 antag -109
O=C(CN1CCN(c2ccccn2)CC1)N1c2ccccc2CCc2ccccc21	D3 antag -54
CCc1ccc(N2C(=O)CS(=O)(=O)C23C(=O)N(Cc2ccccc2)c2ccccc23)cc1 (configuration not stated)	none (no result: D3 antag, uPA surface inh)
CCN1C(C(=O)c2ccccc2)=C(OC(=O)COc2ccc(C)cc2)c2ccccc2S1(=O)=O	none (no result: D3 antag, uPA surface inh)
O=C(CCCCn1c(=O)c2ccccc2n(Cc2ccc(F)cc2Cl)c1=O)NCCc1ccc(Cl)cc1	none (no result: D3 antag, uPA surface inh)
CCc1ccc(NC(=S)NCC2CCCN2CC)cc1 (configuration not stated)	D3 antag -75 (no result: uPA surface inh)
N#Cc1ccc(OCCN2CCc3ccccc3C2)cc1	D3 antag -79
Cc1csc(NC(=O)CSc2nncn2C)n1	D3 antag -63
CC1(C)CC(=O)c2cc(OCC(=O)N3CCCCCC3)ccc2O1	D3 antag -71.0 (no result: uPA surface inh)
COc1ccc(NC(=O)C2CCN(C3=NS(=O)(=O)C(c4ccc(C)c(C)c4)=C3C)CC2)c(OC)c1	none (no result: D3 antag, uPA surface inh)
C=CCOC(=O)/C(=C\c1ccc(OC)cc1)NC(=O)c1ccco1	D3 antag -51
O=C(c1ccccc1)c1ccc(OCC(O)CN2CCCCC2)cc1 (configuration not stated)	D3 antag -66.6
CCNC(=S)NC1CC2CCC(C1)N2Cc1ccccc1 (configuration not stated)	D3 antag -76.3
CN(C)CCC(=O)c1ccc2c(c1)OCO2	D3 antag -61.0, RGS4 inh inconclusive
COc1ccccc1CCNC(=O)C(C)Sc1nc(-c2ccccc2)cc(C(F)(F)F)n1 (configuration not stated)	none (no result: D3 antag, uPA surface inh)
Cc1cc(Cl)ccc1NC(=O)CCC(=O)N/N=C/c1cc([N+](=O)[O-])ccc1O	D3 antag -55.9
CCC(=O)c1ccc(OCC(O)CN2CCN(c3ccccn3)CC2)cc1 (configuration not stated)	D3 ag 91.0
Cc1ccccc1Nc1c(-c2ccccn2)nc2ccccn12	D3 antag inconclusive, uPA surface inh inconclusive
C#CC(=O)N(c1cc(OC)ccc1OC)C(C(=O)NC1CCCC1)c1cccs1 (configuration not stated)	D3 antag -62
CCOc1ccc(S(=O)(=O)Nc2cccc(C(=O)NCC(c3ccccc3)N(C)C)c2)cc1 (configuration not stated)	D3 antag -67.9
Cc1cc(C)c2c(-n3cccc3)c(C(=O)NNS(=O)(=O)c3ccc(Cl)cc3)sc2n1	D3 antag -56.0
Cc1ccc(O)c(N=Nc2nccs2)c1	D3 antag inconclusive, uPA surface inh 2.24µM
NC(=O)CC(CC(=O)OCc1ccccc1)c1ccccc1 (configuration not stated)	none
Cc1ccc2[nH]cc(C(=O)CN3CCN(c4ccccn4)CC3)c2c1	none
COc1ccccc1-c1nc(SCC(=O)NCc2ccc(C)cc2)c2c(=O)n(C)c(=O)n(C)c2n1	none (no result: D3 antag, uPA surface inh)
COc1ccc2c(c1)NC(c1ccc(Cl)cc1)=NC(c1cccs1)=N2	none (no result: D3 antag, uPA surface inh)
CCN(CC)S(=O)(=O)c1cccc(C(=O)Nc2ccccc2C(=O)Nc2ccc(OC)cc2)c1	none (no result: D3 antag, uPA surface inh)
Cc1ccc(C(=O)c2sc(Nc3ccccc3)c(S(=O)(=O)c3ccccc3)c2N)c(C)c1	none (no result: D3 antag, uPA surface inh)
C#C[C@]1(O)CC[C@H]2[C@@H]3CCC4=CC(=O)CC[C@@H]4[C@H]3C(=C)C[C@@]21CC	none (no result: D3 antag, uPA surface inh, RGS4 inh)
Cc1cc(C)n(-c2nc3ccccc3nc2Nc2cc(Cl)ccc2C)n1	none (no result: D3 antag, uPA surface inh)
Cc1ccc(S(=O)(=O)c2ccc(C)cc2)cc1	none
CC(C)Oc1ccc(CNC(=O)c2ccc3nc(SCc4ccc(F)cc4)n(C)c3c2)cc1	none (no result: D3 antag, uPA surface inh)
COC(=O)c1ccc(C(=O)OC)c(NC(=O)COC(=O)CCOc2ccc(C)cc2)c1	D3 antag -62
CC(COc1ccc(/C=C/c2ccccc2)cc1)[N+](C)(C)C (configuration not stated)	uPA surface inh inconclusive, RGS4 inh inconclusive
